Activity calls are given as the source filed them.
system: XIP peptide (Xip251-270) binding; test: small-molecule binders of XIP peptide, primary screen, biochemical, small-molecule microarray, fluorescence 635/667 nm, 0.1 µg/mL protein (AID 1182); settings: fluorescent protein binding, 635 nm, higher = more signal, called active from +8 up or from −8 down

Composite z-score, inactive:
O=C(C1N=C(c2ccc(OCCCO)cc2)N(c2ccccc2)O1)N1CCOCC1 (centres undefined) 0.254
CC(C)N1C(=O)c2ccccc2[C@](C)(C(=O)NCc2ccccc2)[C@@H]1c1ccc(CO)cc1 -0.534
COCCn1c(C(=O)N2CCCC2)cc2c1C[C@H]1CN(C(=O)c3ccccc3)[C@@](Cc3ccc(F)cc3)(C(=O)OC)[C@@H]21 0.254
C=C(/C(=C/C[C@@H](OC(C)=O)c1ccc(OCCO)cc1)c1cnc2ccccc2c1)C(C)C 0.174
[N-]=[N+]=NCc1ccccc1C[C@]1(C(=O)N2CCOCC2)N=C(c2ccc(OCCCO)cc2)O[C@H]1c1ccccc1N=[N+]=[N-] 0.141
CC(=O)NCCCC[C@@H]1NC(=O)[C@@H]2C[C@H](C(=O)NCCCCCCNC(=O)CS)[C@H](c3cccc(OCCO)c3)N2C1=O 0.732
C=CCOC(=O)[C@@H]1[C@H]2C(=O)O[C@H](c3ccccc3)[C@H](c3ccccc3)N2[C@H](c2ccc(OCCOC(=O)[C@@H]3C[C@@H]4C(=O)N[C@@H](CCCC[N+](C)(C)C)C(=O)N4[C@@H]3c3cccc(OCCO)c3)cc2)[C@@]12C(=O)Nc1ccc(I)cc12 1.18
CC(C)C[C@H]1NC(=O)[C@@]23C(=O)N[C@@H](Cc4ccccc4)C2[C@H](C)[C@@]2(C)O[C@H]2C3/C=C/C/C=C\CNC(=O)[C@H](Cc2ccccc2)NC1=O (some centres undefined) 0.303
C=CCN1C(=O)[C@]2(O[C@H](CCO)[C@@H]([Si](C)(C)c3ccc(OC)cc3)[C@@H]2C)c2cc(N3C(=O)c4cccc5cccc3c45)ccc21 0.966
